Laboratory results as given in ChEMBL document CHEMBL4513141, “CO-ADD screening of NIH (USA) - Clinical Collection” (2021).
Results with a measured potency or affinity are listed apart.

Columns and labels:
Staphylococcus aureus = conditions: Concentration 20 uM; ASSAY_TEST Inhibition of Bacterial Growth; detection method Absorption (OD600); MEDIA CAMHB; plate type 384well; NBS; CORNING #3640; time 18 hr
Escherichia coli = conditions: Concentration 20 uM; ASSAY_TEST Inhibition of Bacterial Growth; detection method Absorption (OD600); MEDIA CAMHB; plate type 384well; NBS; CORNING #3640; time 18 hr

With `Br.COc1ccc2c3c1O[C@H]1C[C@@H](O)C=C[C@@]31CCN(C)C2` [GALANTAMINE HYDROBROMIDE] as the compound, how does the Inhibition (Staphylococcus aureus) read?
The Inhibition was 13.66%.

What about the Inhibition (Escherichia coli) of the same compound?
The Inhibition was 3.62%.

`CN[C@@H]1C[C@@H](c2ccc(Cl)c(Cl)c2)c2ccccc21.Cl` [INDATRALINE HYDROCHLORIDE] was tested. Which Inhibition (Staphylococcus aureus) did it give?
Its Inhibition is -18.12%.

And the Inhibition (Escherichia coli)?
The Inhibition was 7.7%.

How did the Inhibition (Staphylococcus aureus) turn out when `CC[C@@H]1/C=C/C=C/C[C@H](C)[C@@H](O)[C@](C)(O)C(=O)[C@H](C)[C@@H](O)[C@H](C)C(=O)[C@H](C)[C@@H](O)[C@H](C)/C=C/C(=O)O[C@H]2[C@@H](C)[C@@H](CC1)O[C@@]1(CC[C@@H](C)[C@@H](C[C@H](C)O)O1)[C@@H]2C` was run?
Its Inhibition is 9.12%.

And the Inhibition (Escherichia coli)?
The Inhibition was 0.23%.

How did the Inhibition (Staphylococcus aureus) turn out when `NC(=O)C[S+]([O-])C(c1ccccc1)c1ccccc1` (configuration not stated) [MODAFINIL] was run?
Its Inhibition is 3.29%.

And the Inhibition (Escherichia coli)?
Its Inhibition is 4.2%.

Which results are given for `CC(C)[C@]12O[C@H]1[C@@H]1O[C@]13[C@]1(O[C@H]1C[C@H]1C4=C(CC[C@@]13C)C(=O)OC4)[C@@H]2O` [TRIPTOLIDE]?
Inhibition (Staphylococcus aureus): 14.16%; Inhibition (Escherichia coli): -9.75%

What does the source list for `CCOC(=O)c1ncn2c1CN(C)C(=O)c1cc(F)ccc1-2` [FLUMAZENIL]?
Inhibition (Staphylococcus aureus): -0.36%; Inhibition (Escherichia coli): -2.76%

`N=C(NCc1ccc(Cl)cc1)SCCCc1c[nH]cn1` [CLOBENPROPIT] was tested. Which Inhibition (Staphylococcus aureus) did it give?
Its Inhibition is -4.61%.

What about the Inhibition (Escherichia coli) of the same compound?
The Inhibition was -3.53%.

What does the source list for `CC[N+](C)(C)c1cccc(O)c1.[Cl-]` [EDROPHONIUM CHLORIDE]?
Inhibition (Staphylococcus aureus): 15.74%; Inhibition (Escherichia coli): 2.93%

For `C=C(C)CN1CC[C@]23c4c5ccc(O)c4O[C@H]2c2[nH]c4ccccc4c2C[C@@]3(O)C1C5.Cl.O`, which Inhibition (Staphylococcus aureus) is on record?
Its Inhibition is 1.35%.

And the Inhibition (Escherichia coli)?
Its Inhibition is 1.94%.

What does the source list for `COc1cc([C@@H]2c3cc4c(cc3[C@H](O)[C@H]3COC(=O)[C@H]23)OCO4)cc(OC)c1OC` [PODOFILOX]?
Inhibition (Staphylococcus aureus): 6.19%; Inhibition (Escherichia coli): 3.91%

With `CN1CCN(C(=O)O[C@H]2c3nccnc3C(=O)N2c2ccc(Cl)cn2)CC1` [ESZOPICLONE] as the compound, how does the Inhibition (Staphylococcus aureus) read?
The Inhibition was -7.93%.

And the Inhibition (Escherichia coli)?
The Inhibition was -0.26%.

What does the source list for `CCCCCNC(=N)N/N=C/c1c[nH]c2ccc(OC)cc12.O=C(O)/C=C\C(=O)O` [TEGASEROD MALEATE]?
Inhibition (Staphylococcus aureus): 22.85%; Inhibition (Escherichia coli): -0.84%

Which results are given for `CN1CCN(C2=Nc3cc(Cl)ccc3Nc3ccccc32)CC1` [CLOZAPINE]?
Inhibition (Staphylococcus aureus): -2.25%; Inhibition (Escherichia coli): -7.08%

Which results are given for `C[N+]1(C)CCN(c2ccccc2)CC1.[I-]` [DIMETHYLPHENYLPIPERAZINIUM IODIDE]?
Inhibition (Staphylococcus aureus): 11.69%; Inhibition (Escherichia coli): 3.59%

How did the Inhibition (Staphylococcus aureus) turn out when `COc1cc2c(cc1OC)[C@@]13CCN4CC5=CCO[C@H]6CC(=O)N2[C@H]1[C@H]6[C@H]5C[C@H]43` [BRUCINE] was run?
The Inhibition was 7.1%.

What about the Inhibition (Escherichia coli) of the same compound?
Its Inhibition is -1.43%.

Which results are given for `CCOC(=O)C1(c2ccccc2)CCN(CCC(C#N)(c2ccccc2)c2ccccc2)CC1.Cl` [DIPHENOXYLATE HYDROCHLORIDE]?
Inhibition (Staphylococcus aureus): 14.18%; Inhibition (Escherichia coli): -7.43%

Which Inhibition (Staphylococcus aureus) does the source give for `CN1CCC[C@H]1c1cccnc1` [NICOTINE] here?
Its Inhibition is -15.48%.

What about the Inhibition (Escherichia coli) of the same compound?
Its Inhibition is 6.98%.

How did the Inhibition (Staphylococcus aureus) turn out when `Oc1ncnc2[nH]ncc12` [ALLOPURINOL] was run?
The Inhibition was 15.53%.

What about the Inhibition (Escherichia coli) of the same compound?
The Inhibition was 6.23%.

Which results are given for `C[C@]12CC(C=O)=C(O)C[C@@H]1CC[C@@H]1[C@@H]2CC[C@@]2(C)[C@H]1CC[C@]2(C)O`?
Inhibition (Staphylococcus aureus): 4.66%; Inhibition (Escherichia coli): 7.86%

Which Inhibition (Staphylococcus aureus) does the source give for `CCOC(=O)c1cncn1[C@H](C)c1ccccc1` [ETOMIDATE] here?
Its Inhibition is 11.17%.

And the Inhibition (Escherichia coli)?
The Inhibition was 2.26%.

With `CN(C)CCC=C1c2ccccc2CCc2ccccc21.Cl` [AMITRIPTYLINE HYDROCHLORIDE] as the compound, how does the Inhibition (Staphylococcus aureus) read?
The Inhibition was 5.1%.

What about the Inhibition (Escherichia coli) of the same compound?
Its Inhibition is 1.2%.

For `C=C1C[C@@H]2[C@H](CC[C@]3(C)C(=O)CC[C@@H]23)[C@@]2(C)C=CC(=O)C=C12` [EXEMESTANE], which Inhibition (Staphylococcus aureus) is on record?
The Inhibition was 13.66%.

And the Inhibition (Escherichia coli)?
The Inhibition was -6.95%.

Which Inhibition (Staphylococcus aureus) does the source give for `c1ccc2c(c1)Nc1ccccc1S2` [PHENOTHIAZINE] here?
The Inhibition was -22.92%.

And the Inhibition (Escherichia coli)?
The Inhibition was 9.21%.

For `NS(=O)(=O)c1cc(C2(O)NC(=O)c3ccccc32)ccc1Cl` (configuration not stated) [CHLORTHALIDONE], which Inhibition (Staphylococcus aureus) is on record?
The Inhibition was 15.62%.

What about the Inhibition (Escherichia coli) of the same compound?
Its Inhibition is -0.28%.

Which results are given for `Cc1ncc2n1-c1ccc(Cl)cc1C(c1ccccc1F)=NC2.Cl` [MIDAZOLAM HYDROCHLORIDE]?
Inhibition (Staphylococcus aureus): -27.39%; Inhibition (Escherichia coli): 7.58%

How did the Inhibition (Staphylococcus aureus) turn out when `C#C[C@]1(OC(C)=O)CC[C@H]2[C@@H]3CCC4=CC(=O)CC[C@@H]4[C@H]3CC[C@@]21C` [NORETHINDRONE ACETATE] was run?
Its Inhibition is 11.13%.

And the Inhibition (Escherichia coli)?
The Inhibition was -1.23%.
